Test results reported in PubChem BioAssay AID2073 (Sanford-Burnham Center for Chemical Genomics, 2009).
The whole screen tested about 290,000 compounds, of which about 570 (0.2%) were called active. About 1% were inconclusive and are not listed. Cut-off read from the data, not from the text of the source: active = inhibition mostly above about 51% (no sharp cut-off); inconclusive = no clear call, values can overlap the other calls; inactive = mostly below about 53%. The entries come from a sample that favours actives as a whole.

Target: Voltage-dependent N-type calcium channel subunit alpha-1B (Homo sapiens) (UniProt Q00975)
Assay: inhibitors of Mint1-CaV2.2 protein interaction, biochemical, HTRF (AID 2073)
Conditions: at 20 µM, stronger effect = higher value

Chain of Voltage-dependent N-type calcium channel subunit alpha-1B (Homo sapiens) (Q00975 whole entry, looked up): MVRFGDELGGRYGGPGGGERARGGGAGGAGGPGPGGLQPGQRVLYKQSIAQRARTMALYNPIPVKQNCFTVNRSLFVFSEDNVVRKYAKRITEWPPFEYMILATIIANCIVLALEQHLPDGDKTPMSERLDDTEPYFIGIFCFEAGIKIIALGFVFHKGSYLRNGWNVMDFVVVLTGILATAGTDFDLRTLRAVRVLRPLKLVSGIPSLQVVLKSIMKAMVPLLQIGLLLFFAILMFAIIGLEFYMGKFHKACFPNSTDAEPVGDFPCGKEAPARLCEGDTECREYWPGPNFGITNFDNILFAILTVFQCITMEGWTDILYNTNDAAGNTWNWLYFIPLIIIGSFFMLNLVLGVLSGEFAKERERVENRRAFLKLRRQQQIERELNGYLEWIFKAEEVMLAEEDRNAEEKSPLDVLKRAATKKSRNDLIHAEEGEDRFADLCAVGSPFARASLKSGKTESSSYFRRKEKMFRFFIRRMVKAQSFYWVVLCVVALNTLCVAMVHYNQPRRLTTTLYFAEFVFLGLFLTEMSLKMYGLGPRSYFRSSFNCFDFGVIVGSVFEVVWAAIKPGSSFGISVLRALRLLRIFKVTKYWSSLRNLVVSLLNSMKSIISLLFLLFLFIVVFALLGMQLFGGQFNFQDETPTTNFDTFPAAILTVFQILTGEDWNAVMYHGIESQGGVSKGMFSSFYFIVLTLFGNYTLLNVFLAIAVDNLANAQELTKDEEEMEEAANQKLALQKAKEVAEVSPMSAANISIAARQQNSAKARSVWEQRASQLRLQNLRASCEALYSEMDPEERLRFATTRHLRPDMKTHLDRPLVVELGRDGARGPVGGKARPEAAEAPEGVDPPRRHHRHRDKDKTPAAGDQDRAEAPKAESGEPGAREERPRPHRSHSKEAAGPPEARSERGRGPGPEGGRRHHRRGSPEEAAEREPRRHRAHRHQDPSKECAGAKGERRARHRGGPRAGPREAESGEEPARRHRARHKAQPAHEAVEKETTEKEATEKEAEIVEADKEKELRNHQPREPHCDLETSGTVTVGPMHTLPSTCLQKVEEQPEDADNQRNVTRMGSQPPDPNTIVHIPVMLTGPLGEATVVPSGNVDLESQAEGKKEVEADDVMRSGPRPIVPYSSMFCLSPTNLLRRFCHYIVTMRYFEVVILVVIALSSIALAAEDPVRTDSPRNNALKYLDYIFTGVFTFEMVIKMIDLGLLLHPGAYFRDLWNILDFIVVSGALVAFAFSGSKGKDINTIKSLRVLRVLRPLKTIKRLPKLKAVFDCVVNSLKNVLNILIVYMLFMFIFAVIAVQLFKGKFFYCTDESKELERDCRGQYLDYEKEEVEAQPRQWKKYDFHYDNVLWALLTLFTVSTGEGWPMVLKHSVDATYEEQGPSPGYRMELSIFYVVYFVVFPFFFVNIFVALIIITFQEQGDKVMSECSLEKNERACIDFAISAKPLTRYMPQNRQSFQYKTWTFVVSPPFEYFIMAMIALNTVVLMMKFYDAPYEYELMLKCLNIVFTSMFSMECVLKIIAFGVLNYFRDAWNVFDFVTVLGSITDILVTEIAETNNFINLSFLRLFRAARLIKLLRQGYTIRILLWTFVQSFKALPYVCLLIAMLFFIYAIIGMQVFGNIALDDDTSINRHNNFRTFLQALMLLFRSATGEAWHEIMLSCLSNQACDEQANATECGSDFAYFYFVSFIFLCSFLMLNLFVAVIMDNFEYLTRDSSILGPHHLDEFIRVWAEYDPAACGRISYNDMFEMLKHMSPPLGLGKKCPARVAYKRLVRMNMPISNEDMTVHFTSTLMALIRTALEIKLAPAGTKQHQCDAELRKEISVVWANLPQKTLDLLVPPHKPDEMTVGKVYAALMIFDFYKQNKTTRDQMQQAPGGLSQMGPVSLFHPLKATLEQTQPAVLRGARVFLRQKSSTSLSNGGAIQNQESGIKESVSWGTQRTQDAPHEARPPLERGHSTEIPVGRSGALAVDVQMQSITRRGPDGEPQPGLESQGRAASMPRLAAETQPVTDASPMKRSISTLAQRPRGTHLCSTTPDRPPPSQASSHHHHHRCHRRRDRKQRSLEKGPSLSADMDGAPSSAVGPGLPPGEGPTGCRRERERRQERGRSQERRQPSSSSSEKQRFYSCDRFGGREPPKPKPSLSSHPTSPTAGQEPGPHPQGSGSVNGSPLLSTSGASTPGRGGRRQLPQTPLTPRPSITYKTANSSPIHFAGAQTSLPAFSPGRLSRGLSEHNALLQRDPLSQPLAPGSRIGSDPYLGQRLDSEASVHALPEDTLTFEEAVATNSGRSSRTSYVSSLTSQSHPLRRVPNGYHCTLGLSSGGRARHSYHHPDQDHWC

Compound | inhibition | inhibition (measured here: average of repeat tests)
Cc1ccc(S(=O)(=O)N2CCN(C(=O)c3ccc(Cl)nc3)CC2)cc1 | 3% (inactive) | –
O=C(Nc1ccc(NC(=O)c2sc3ccccc3c2Cl)cc1)c1ccco1 | 60.5% (active) | –
COc1cccc2c1C(=O)C=C(C)C2=O | -19.2% (inactive) | –
O=C(CN1CCCCCC1=O)N1CCN(S(=O)(=O)c2cccs2)CC1 | 14.5% (inactive) | –
COc1ccc(S(=O)(=O)N2c3cc(C)ccc3OCC2C(C)(C)C)cc1 (stereo unspecified) | -0.4% (inactive) | –
CCCN1Cc2cccc(C(=O)NC(CC(=O)OCC)c3ccc(OC(C)C)cc3)c2C1=O (stereo unspecified) | -3.9% (inactive) | –
O=C(O)CCCCC1CCSS1 (stereo unspecified) | 101% (active) | –
Cc1ncc(CO)c(/C=N/NC(=S)Nc2ccc(Cl)c(Cl)c2)c1O | 50.4% (inactive) | 30.4%
N#Cc1c(Nc2ccccc2)c(/C=N/NCCO)c[nH]c1=O | -20.2% (inactive) | –
COc1cc2c(cc1NC(=S)NC(=O)/C=C/c1ccc(OC)c(OC)c1)oc1ccccc12 | 14.5% (inactive) | –
Oc1ccc(Br)cc1C=Nc1ccc2c3c(cccc13)CC2 | 53.5% (active) | –
CCN(CC)CCNC(=O)c1ccc(NC(=O)COc2ccccc2F)cc1 | -0.2% (inactive) | –
Cn1nnc2cc(NC(=O)N3CCN(c4ccccn4)CC3)ccc21 | -0.5% (inactive) | –
COC(=O)C1=C(N)Oc2c(oc(CO)cc2=O)C1c1ccccc1F (stereo unspecified) | 0.2% (inactive) | –
Cc1ccc(N2C(=O)C3C4CC(=O)C(c5ccccc54)C3C2=O)cc1C (stereo unspecified) | -1.5% (inactive) | –
Cc1cc(C)cc(NC(=O)CCC(=O)N2CCSc3ccccc32)c1 | -4.1% (inactive) | –
COC(=O)c1ccc(NC(=O)CCn2cccc2)cc1 | 3.2% (inactive) | –
Cc1ccc2c(Cl)cc(Cl)c(OCC(=O)NC(=O)NCc3ccco3)c2n1 | 17.4% (inactive) | –
Cc1ccc2[nH]c(=O)c(CNC(C)C)cc2c1 | 15.1% (inactive) | –
O=C(Nc1ccc(S(=O)(=O)N2CCOCC2)cc1)c1ccc(S(=O)(=O)N2CCOCC2)cc1 | 7.3% (inactive) | –

Compound | inhibition | inhibition (measured here: average of repeat tests)
COc1cccc(/C=C(\CC(=O)O)c2nc3ccccc3s2)c1 | -2.6% (inactive) | –
O=C(Nc1cccc(S(=O)(=O)NC2=NCCC2)c1)c1cc(-c2ccco2)nc2ccccc12 | 61.9% (active) | –
O=C(N/N=C/c1cccc([N+](=O)[O-])c1)c1cc(-c2ccc3c(c2)OCO3)n[nH]1 | 3.3% (inactive) | –
CCN(CC)C(=O)C(=O)Nc1ccc(OC)c(Cl)c1 | 1.5% (inactive) | –
O=C(/C=C/c1ccc2c(c1)OCO2)Nc1nc(-c2ccccc2)cs1 | 26% (inactive) | –
N/C(=N\C(=S)Nc1ccccc1)c1ccccc1 | 5.2% (inactive) | –
Cc1ccc(NC(=O)Nc2nnc(-c3ccncc3)s2)cc1C | 76.4% (active) | –
CC1CCN(C(=O)C2CCCN(S(=O)(=O)c3cccc4nsnc34)C2)CC1 (stereo unspecified) | 5.2% (inactive) | –
O=C(c1cccc(C(=O)N(c2ccccn2)C2CCCCC2)c1)N(c1ccccn1)C1CCCCC1 | -10.9% (inactive) | –
O=c1oc2c(O)c(O)cc3c(=O)oc4c(O)c(O)cc1c4c23 | 9.6% (inactive) | –
COc1ccc(N=C2S/C(=C\c3ccc(OCC(=O)O)cc3)C(=O)N2CCc2c[nH]c3ccccc23)cc1 | 35.3% (inactive) | –
COc1ccc(-n2nc(C(=O)NCC(=O)NCc3ccc(F)cc3)c3ccccc3c2=O)cc1 | 8.9% (inactive) | –
COC(=O)c1c(NC(=O)COC(=O)c2ccc(NC(=O)CC#N)cc2)sc2c1CCCCC2 | 78.4% (active) | –
CCCN1C(=O)c2cccc3c(N4CCCCC4)ccc(c23)C1=O | 11.8% (inactive) | –
CCOC(=O)c1c(O)cc(C)cc1Nc1ccccc1 | 14.3% (inactive) | –
CS(=O)(=O)N(CC(=O)N1CCCC1)Cc1ccc(Cl)c(Cl)c1 | 9.7% (inactive) | –
COc1cc2ccccc2nn1 | 22.3% (inactive) | –
Cn1c(=O)c2c(n3cnnc13)-c1ccccc1CC21CCCC1 | 3.5% (inactive) | –
CNC(=S)N1CCN=C1Nc1nc(C)cc(C)n1 | 3.5% (inactive) | –
O=C(NCCCN1CCOCC1)c1sc2cc(F)ccc2c1Cl | -0.7% (inactive) | –

Compound | inhibition | inhibition (measured here: average of repeat tests)
CCC1Oc2ccc(C)cc2N(CC(=O)N(Cc2cccnc2)Cc2ccc(C)o2)C1=O (stereo unspecified) | 52.5% (active) | –
O=C1C(Cc2ccccc2)NC(=S)N1Cc1ccccc1 (stereo unspecified) | -4.6% (inactive) | –
Cc1ccc(Nc2nc(-c3ccc(C)cc3)c(CC(=O)O)s2)cc1 | 14.4% (inactive) | –
Cc1ccc(N2CCN(C(=S)Nc3ccccc3C)CC2)cc1 | -9.9% (inactive) | –
COc1ccc(-n2nc(C(=O)NCC(=O)NCCCN3CC(C)CC(C)C3)c3ccccc3c2=O)cc1 (stereo unspecified) | 3.3% (inactive) | –
COC(=O)C1=C(C(=O)OC)[C@@H]2N(C)c3ccc(OC)cc3[C@@]23C[C@@H](C(=O)OC)N(C(=O)c2ccc(Br)cc2)C3=N1 | 6.3% (inactive) | –
Cc1ccccc1NC(=S)NCc1cccs1 | 5.6% (inactive) | –
O=c1cc(O)c2sc(Nc3ccc(F)cc3)nc2[nH]1 | 63.2% (active) | –
Cc1ccc(S(=O)(=O)N2CCN(S(=O)(=O)c3ccccc3)C2)cc1 | -0.6% (inactive) | –
COc1cccc2c(=O)c3cccc(N)c3[nH]c12 | 52.3% (active) | –
CCNC(=O)NC(=O)COC(=O)C1CSC2(C)CCC(=O)N12 (stereo unspecified) | 3.1% (inactive) | –
O=C(Nc1ccc(S(=O)(=O)Nc2nccs2)cc1)c1ccc(N2C(=O)c3ccccc3C2=O)cc1 | 58.8% (active) | –
COc1ccc(N(CC(=O)NCc2ccco2)S(C)(=O)=O)cc1 | 2.6% (inactive) | –
NC(=O)c1cc(N2C(=O)C=CC2=O)ccc1Cl | 47% (inactive) | –
CCc1ccccc1NC(=S)NC1CC2CCC(C1)N2Cc1ccc(F)cc1 (stereo unspecified) | -9.8% (inactive) | –
CCOc1cc(C(c2c(C)[nH][nH]c2=O)c2c(C)[nH][nH]c2=O)cc(Br)c1OC | 5.6% (inactive) | –
CCCCc1ccc(-c2csc(/C(C#N)=C/c3ccco3)n2)cc1 | 49.9% (inactive) | –
O=C1CNC(=O)/C1=C/c1ccccc1 | 7.3% (inactive) | –
COc1ccc(N=c2ssnc2Cl)cc1 | 27.4% (inactive) | –
COc1ccc(CCN(C(=S)Nc2ccccc2)C2CC(=O)N(c3ccccc3)C2=O)cc1 (stereo unspecified) | 6.3% (inactive) | –
